HP1b binding inh: inhibitors of HP1-beta chromodomain binding to methylated histone tails | AlphaScreen HP1-beta / biotin-H3K9me3 peptide binding | AID 540317 | P83916 | actives 0.56% (n = 390,000) | Potency, µM (highest dose often 114 µM), for the others: top-dose activity change, negative = inhibition, usual class: inhibitors; note: nearly all actives have a fitted effect of over 70% in size
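Compound inhibition of the preformed complex between 50 nM HP1-beta and 50 nM biotinylated H3K9me3 peptide was read by AlphaScreen. Buffer was PBS pH 7.4 with 0.01% Tween-20. Incubations ran 30 min at room temperature, with 10 ug/mL donor/acceptor beads.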
PLK1 PBD block: PLK1 (human) polo-box domain binding inhibition; AID 720504; Plk1 PBD binding of FITC phosphopeptide, fluorescence polarization; actives 2.8% (n = 360,000); Potency, µM, inactives show max response, negative = inhibition, actives largely listed as inhibitors; note: series mostly up to about 57 µM; % is set by controls: 0 for no effect and ±100 for the full control effect; nearly all actives have a fitted effect of over 65% in size
G9a inh: inhibitors of human histone lysine methyltransferase G9a. AID 504332. G9a H3K9 monomethylation, AlphaScreen, 2 h. Potency, µM (doses to about 102 µM), inactives show at the highest dose activity, negative = inhibition, usual class: inhibitors. Q96KQ7. actives 8.8% (n = 350,000); note: % is set by controls: 0 for no effect and ±100 for the full control effect; nearly all actives have a fitted effect of over 75% in size
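Compounds were preincubated with 20 nM G9a for 15 min, after which biotinylated H3K9 peptide (500 nM) and SAM (20 uM) started a 2 h room-temperature reaction. Monomethylated product was quantified by antibody-based AlphaScreen chemiluminescence.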
BAZ2B inh: blocks human BAZ2B | Q9UIF8 | AlphaScreen BAZ2B-H3K14Ac peptide displacement | Potency, µM (highest dose often 114 µM), inactives show at the top dose activity change, negative = inhibition, usual class: inhibitors | actives 4.4% (n = 360,000) | AID 504333; note: % is set by controls: 0 for no effect and ±100 for the full control effect; nearly all actives have a fitted effect of over 60% in size
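AlphaScreen displacement: compounds (up to 110uM) incubated 30 min at room temperature with a preformed 50 nM BAZ2B/50 nM biotinylated H3K14Ac peptide complex in PBS pH 7.4 with Tween-20. Donor and acceptor beads at 10 ug/mL final added, 20 min light-protected before reading.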
ALOX12 inh: blocks human arachidonate 12S-lipoxygenase | P18054 | purified 12hLO, xylenol orange hydroperoxide absorbance | Potency, µM (doses to about 108 µM), for the others: at the top dose activity change, negative = inhibition, most hits filed as inhibitors | actives 1.1% (n = 580,000); note: % is set by controls: 0 for no effect and ±100 for the full control effect
Target sequence (P18054 whole entry, looked up): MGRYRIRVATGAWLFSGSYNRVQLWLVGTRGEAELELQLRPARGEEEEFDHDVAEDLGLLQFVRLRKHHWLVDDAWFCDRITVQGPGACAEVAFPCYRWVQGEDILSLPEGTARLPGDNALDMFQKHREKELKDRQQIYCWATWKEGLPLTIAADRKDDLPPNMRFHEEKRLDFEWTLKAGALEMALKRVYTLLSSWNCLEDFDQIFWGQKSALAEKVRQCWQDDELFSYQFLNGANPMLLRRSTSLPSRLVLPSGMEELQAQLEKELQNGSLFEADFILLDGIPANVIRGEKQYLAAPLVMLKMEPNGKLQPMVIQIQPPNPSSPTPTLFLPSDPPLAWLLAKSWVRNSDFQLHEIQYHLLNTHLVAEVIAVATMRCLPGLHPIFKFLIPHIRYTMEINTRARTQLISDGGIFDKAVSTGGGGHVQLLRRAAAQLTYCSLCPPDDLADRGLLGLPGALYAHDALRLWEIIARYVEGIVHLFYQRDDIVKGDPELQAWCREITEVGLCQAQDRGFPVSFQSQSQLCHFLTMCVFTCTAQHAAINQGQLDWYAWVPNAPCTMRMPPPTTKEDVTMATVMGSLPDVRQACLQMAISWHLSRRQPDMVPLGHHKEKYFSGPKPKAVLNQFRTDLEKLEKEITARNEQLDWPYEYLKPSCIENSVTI
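Purified human 12hLO (150 nM final) in 25 mM Hepes, 0.01% Triton X-100, pH 7.0 was preincubated 15 min at room temperature with compound. Then 40 uM arachidonic acid was added, 30 min. Hydroperoxide was read by Fe-XO absorbance ratio 573/405 nm.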
JMJD2A Tudor: JMJD2A Tudor domain (human) inhibition | actives 4.4% (n = 390,000) | Potency, µM (doses to about 114 µM), for inactives: at the highest dose activity change, negative = inhibition, hits mostly inhibitors | AlphaScreen JMJD2A-Tudor / H3K4me3 peptide binding | AID 504339; note: % is set by controls: 0 for no effect and ±100 for the full control effect; nearly all actives have a fitted effect of over 50% in size
Active calls of the source: *; u = inconclusive; x = no result given; ! = not active in a repeat; [ ] = another dose, or the depositor's remark. Shown are actives, neighbours in structure and some others; about 9% of the full set was active somewhere. Calls come from the whole dose curve; as a rule, active = well fitted curve in the direction sought with a large enough effect; inconclusive = small, poorly fitted or top-dose-only effect, or another doubt; inactive = no such curve, though single readings can be large; an effect the other way counts as inactive or inconclusive. Potency is the fitted concentration of half-maximal effect.

SMILES	HP1b binding inh	PLK1 PBD block	G9a inh	BAZ2B inh	ALOX12 inh	JMJD2A Tudor
COc1cccc(NC(=O)/C=C/c2ccc([N+](=O)[O-])cc2)c1	-13.3%	u	7.94µM*	u	u	-33.8%
COc1ccccc1C(=O)O/N=C(\N)c1ccccn1	14.9%	-9.1%	x	15.9%	196.2%	-16.1%
COc1ccc(/C=C2\SC(=S)N(CCC(=O)NCCCn3ccnc3)C2=O)cc1	44.1%	2.1%	56.2µM*	25.1µM*	-17.8%	16.3%
COc1ccc(/C=C/C(=O)NC(=S)Nc2ccc(S(=O)(=O)Nc3nccnc3OC)cc2)cc1	-12.4%	u	u	-34.1%	u	-12.2%
CCN1C(=O)/C(=C/c2c(C)nn(C)c2C)SC1=S	6.9%	-15.9%	u	-16.5%	10µM*	u
CC(C)C1Nc2c(O)cc(Cl)c([N+](=O)[O-])c2C2C=CCC21 (configuration not stated)	u	u	25.1µM*	25.1µM*	u	39.8µM*
Cc1ccc(NC(=O)CN(C)C(=O)Cc2ccccc2F)cc1	-2.3%	-11.8%	15.7%	-1.5%	1.4%	-1.4%
Cc1nn(CC(=O)N2CCN(C34CC5CC(CC(C5)C3)C4)CC2)c(C)c1[N+](=O)[O-]	32.8%	-14.5%	25.1µM*	0.5%	-7.7%	4.9%
COc1ccc(Cl)cc1NC(=O)/C(C#N)=C/c1coc2ccc(C)cc2c1=O	x	x	x	x	-16.8%	x
O=C(CN1C(=O)c2ccccc2C1=O)NCCOc1ccccc1	18.9%	-1.3%	-33.2%	0.3%	193.7%	-24.3%
CCOc1cc(/C=N/NC(=O)Nc2ccccc2)ccc1O	20.3%	-11.2%	x	-4.7%	-7.3%	-21.6%
COc1ccc(C(=O)Nc2ccc3c(c2)CN(Cc2ccc(OC)cc2OC)C(=O)C(C)O3)cc1 (configuration not stated)	x	x	x	x	39.8%	x
COc1ccc(N2C(=O)C3CCCN3C2c2ccc(C)cc2)cc1Cl (configuration not stated)	25.3%	1.3%	-1.7%[12.7 µM]	-6.6%	0.0%	-2.9%
CC(C)Nc1nc(NC(C)C)nc(N(C#N)CCOc2ccc(Cl)cc2Cl)n1	18.8%	-4.5%	-20.6%[59 µM]	9.4%	u	-19.2%
Cc1cc(OC(C)C(=O)NCc2cccnc2)c2c(C)cc(=O)oc2c1 (configuration not stated)	13.5%	26.7µM*	9.5%	0.6%	7.3%	u
Cc1nc2ccc(NC(=O)c3sccc3C)cc2s1	17.2%	-22.8%	-0.4%[2.33 µM]	8.2%	0.0%	-9.4%
COc1ccc(-c2ccc(SCC(=O)Nc3nnc(C)s3)nn2)cc1	38.5%	1.2%	8.6%	-16.2%	-11.3%	1.4%
O=C(C1=C(O)C(=O)N(CC2CCCO2)C1c1ccccc1[N+](=O)[O-])c1ccco1 (configuration not stated)	2.6%	-10.9%	35.5µM*	-2.8%	u	-13.6%
O=C(c1cc(COc2ccc(F)cc2Cl)on1)N1CCCCCCC1	79.4%	18.9µM*	62.4%	46.1%	3.0%	20µM*
CCN(CC)S(=O)(=O)c1cc(NC(=O)c2ccccc2OCc2c(C)noc2C)ccc1C	26.5%	-1.8%	x	x	0.8%	89.1µM*
Cc1ccc(-c2nnc(Nc3cccc(O)c3)c3ccccc23)cc1S(=O)(=O)N1CCCCC1	0.1%	x	-7.8%[59 µM]	-23.0%	-17.4%	-34.6%
Cc1cc([N+](=O)[O-])c(C)cc1-c1ccc(/C=N/NC(=O)c2cccnc2)o1	25.9%	u	44.7µM*	u	1.9%	-16.4%
COCCCNC(=S)N/N=C/c1cccc(OC)c1O	17.8%	-5.7%	x	6.31µM*	96.3%	u
CCOc1ccc(C2NC(=O)c3sc(=S)n(-c4ccccc4)c3N2)cc1 (configuration not stated)	19.9%	u	31.6µM*	u	u	-28.2%
C[C@H](CO)N1C[C@H](C)[C@@H](CN(C)S(=O)(=O)c2ccc(F)cc2)Oc2c(NC(=O)Nc3ccc4c(c3)OCO4)cccc2C1=O	-8.2%	-15.9%	x	x	-27.2%	u
CCC(=O)N1c2ccccc2CC1C(=O)N1CCN(c2cccc(Cl)c2)CC1 (configuration not stated)	20.0%	x	8.4%[12.7 µM]	-4.3%	-12.3%	-4.3%
O=S1(=O)N=C(Oc2ccccc2F)c2ccccc21	x	x	x	x	x	79.4µM*
